# Rows were chosen to be rich in hits. Some 1.4% of all compounds tested hit in one or more screens of this group.
# RecA intein inh: Mtb RecA intein splicing inhibitors, primary screen, biochemical, fluorescence, HTS; cell-free RecA intein splicing; AID 2221, 2009; 0.75% of 290,000 active; inhibition, % (no concentration beside the values); Protein RecA (Mycobacterium tuberculosis (strain ATCC 25618 / H37Rv)), P9WHJ3; in the data active means inhibition above about 30%;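 further: 0% = vehicle wells and 100% = reference inhibitor control wells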
# Target sequence (P9WHJ3 whole entry, looked up): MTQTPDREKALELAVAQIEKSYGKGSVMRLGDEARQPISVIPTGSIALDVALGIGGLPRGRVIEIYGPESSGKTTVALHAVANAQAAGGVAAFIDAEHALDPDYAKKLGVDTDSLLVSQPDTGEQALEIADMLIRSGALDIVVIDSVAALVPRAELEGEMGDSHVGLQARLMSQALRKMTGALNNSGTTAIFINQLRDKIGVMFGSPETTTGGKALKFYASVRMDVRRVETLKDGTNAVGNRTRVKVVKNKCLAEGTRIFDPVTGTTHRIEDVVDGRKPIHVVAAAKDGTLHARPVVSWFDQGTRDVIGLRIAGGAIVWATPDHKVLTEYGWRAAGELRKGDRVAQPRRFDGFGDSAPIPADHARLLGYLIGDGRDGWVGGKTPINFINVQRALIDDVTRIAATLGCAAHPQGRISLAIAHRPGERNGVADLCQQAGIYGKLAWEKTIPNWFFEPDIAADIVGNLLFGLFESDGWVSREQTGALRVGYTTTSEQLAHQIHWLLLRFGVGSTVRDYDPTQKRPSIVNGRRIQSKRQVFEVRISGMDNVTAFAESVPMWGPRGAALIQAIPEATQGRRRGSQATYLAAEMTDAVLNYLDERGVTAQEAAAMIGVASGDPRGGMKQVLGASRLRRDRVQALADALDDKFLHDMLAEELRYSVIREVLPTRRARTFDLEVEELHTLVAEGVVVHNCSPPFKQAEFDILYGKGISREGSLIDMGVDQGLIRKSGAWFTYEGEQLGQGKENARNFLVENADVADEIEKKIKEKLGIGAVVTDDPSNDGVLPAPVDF
# PrP UTR inh: inhibition of PrP 5' UTR reporter expression | cell-based PrP 5' UTR mRNA reporter, plate reader | inhibition, % (no concentration beside the values) | AID 488862, 2010 | 0.35% of 340,000 active; in the data active means inhibition above about 52%; further: 0 = median of the neutral control wells
# Mtb hypoxia inh: PubChem AID 1159583 | M. tuberculosis hypoxia-regulated fluorescent reporter, fluorescence | fluorescence inhibition, % (no concentration beside the values) | 0.1% of 300,000 active; in the data active means fluorescence inhibition mostly above about 23%, no sharp cut-off; inactive means mostly below about 17%
# PrPC surface inh: inhibitors of human cell surface prion protein PrPC, primary screen, cell-based, TR-FRET; Major prion protein (Homo sapiens), P04156; TR-FRET read-out; inhibition, % at 13.8 µM; 0.43% of 370,000 active; in the data active means inhibition above about 24%; further: 0% = median of the test wells and 100% = reference compound wells
# SARS 3CLpro inh: SARS-CoV 3CLpro protease inhibitors, primary screen, biochemical, quenched FRET; recombinant SARS-CoV 3CLpro, quenched FRET peptide cleavage; 0.14% of 290,000 active; inhibition, % at 6 µM; Replicase polyprotein 1ab (Severe acute respiratory syndrome coronavirus), P0C6X7; in the data active means inhibition above about 12%
# BJeLR viability: MLPCN primary cell-based screen for lethality selective to Ras in HRASV12 cells. 0.17% of 300,000 active. BJeLR (HRASV12) viability, CellTiter-Glo ATP luminescence, 48 h. inhibition, % (test concentration not listed); in the data active means inhibition above about 50%
# GFP chromo cs: counter-screen: blocks GFP chromophore formation, dose response, counter-screen, biochemical, fluorescence, homogeneous. shares compounds with RecA intein inh. cell-free GFP chromophore formation. EC50, µM. 83% of 2,100 active. AID 434968, 2010; call rule not given here
# The depositor's hits bear a star; / = no result shown.
SMILES,RecA intein inh,PrP UTR inh,Mtb hypoxia inh,PrPC surface inh,SARS 3CLpro inh,BJeLR viability,GFP chromo cs
COc1cccc(Nc2c([N+](=O)[O-])cncc2[N+](=O)[O-])c1,54.0*,-16.0,10.2,-22.5,0.7,15.9,20.7*
O=C1C=C(NCCN2CCOCC2)C(=O)c2cnccc21,95.6*,/,/,/,1.2,8.2,1.02*
Cc1cccc(CSc2nc3c(c(-c4cccs4)c2C#N)CN(C)CC3)c1,61.2*,-22.2,9.4,0.3,7.2,2.6,25.4*
CC1CCc2nc(C(C#N)=Cc3ccncc3)sc2C1 (stereo not given),/,/,3.8,/,/,/,/
CC1CN(C(C)CO)C(=O)c2cccc(NS(=O)(=O)c3ccccc3)c2OC1CN(C)CC1CCCCC1 (stereo not given),/,/,7.3,/,/,/,/
CCCCCCCCNC(=O)/C(C#N)=C/c1ccccc1[N+](=O)[O-],42.3*,-5.3,-12.5,2.3,-0.6,1.1,11.8*
CCOC(=O)COc1cccc2c(=O)n(CC(=O)NCc3ccccc3)ccc12,-0.9,52.5,-2.4,-2.9,0.6,26.8,/
Cc1nn(-c2ccccc2)c2c1C(c1ccco1)C(C#N)=C(N)O2 (stereo not given),68.1*,-17.1,-8.4,-12.9,6.3,11.1,17.8*
O=C(CSc1ncnc2c1nnn2-c1ccc(F)cc1)NCC1CCCO1 (stereo not given),38.3*,-20.9,5.8,2.7,-3.9,8.2,8.91*
Cc1[nH][nH]c(=O)c1C(c1ccc([N+](=O)[O-])cc1)c1c(C)[nH][nH]c1=O,95.8*,8.0,13.6,-5.6,2.7,-1.0,0.69*
Cc1ccc(C(c2c(C)[nH][nH]c2=O)c2c(C)[nH][nH]c2=O)cc1,98.2*,4.1,13.2,5.1,2.8,3.3,0.541*
CC(C)Nc1nc(Cl)nc(N(C#N)CN2C(=O)c3ccccc3S2(=O)=O)n1,23.3,-5.3,7.8,2.8,2.4,-2.3,/
CC(C)CC1C(C#N)=C(N)Oc2n[nH]c(-c3cccs3)c21 (stereo not given),86.4*,6.7,-4.3,7.0,-1.8,-5.5,>38
CC1=C(CC(=O)c2ccccc2)C(=O)c2ccccc2C1=O,43.3*,-37.8,-6.0,-11.2,2.0,0.3,26.5*
COc1ccc(NC(=O)c2nc[nH]c2C(=O)NC(C)c2ccccc2)cc1 (stereo not given),/,/,13.0,/,/,/,/
COC(=O)C1=C(c2ccc(OC(F)(F)F)cc2)CC2CCC1N2C(=O)N1CCC(O)CC1 (stereo not given),/,/,3.6,/,/,/,/
Cc1cc(C(=O)OC2C(Cc3ccccc3)NS(=O)(=O)C3CC4C=C[C@]23O4)ccc1[N+](=O)[O-] (stereo not given in full),/,/,3.6,/,/,/,/
Cc1nn(-c2ccccc2)c2c1C(c1cccs1)C(C#N)=C(N)O2 (stereo not given),91.9*,-3.7,/,/,-0.7,-3.0,9.81*
COc1ccc(C2C=CCN(CC(C)C)CC(=O)N2Cc2ccc(F)cc2)cc1 (stereo not given),/,/,19.1,/,/,/,/
CCOC(=O)c1cc(C)n(-c2ccc(Cl)cc2)c1C,8.9,-32.9,6.2,10.5,1.4,-9.0,/
Cc1ccc(Nc2cc(C)nn2-c2nc(C)cc(=O)[nH]2)cc1,39.3*,28.5,19.9,/,1.4,39.7,>38
CCOc1ccc(CN2CCN(CC3=Cc4cccc(OC)c4OC3)CC2CCO)cc1 (stereo not given),41.7*,-7.5,-0.2,-1.2,-1.4,-0.5,>38
CC(=O)c1cccc(NC(=O)CSc2ncc(C(=O)Nc3ccccc3)c(=O)n2C)c1,37.5*,-14.3,7.7,-4.7,/,10.3,>38
O=S1(=O)CC(N2CCCC2)CN1C1CCCCC1 (stereo not given),/,/,/,-6.2,/,/,/
COc1ccc(N2C(=O)N3C(c4cccc(C)c4)C4C(=O)N(Cc5ccccc5)C(=O)C4[C@]3(Cc3ccccc3)C2=O)cc1 (stereo not given in full),/,/,7.5,/,/,/,/
SMILES,RecA intein inh,PrP UTR inh,Mtb hypoxia inh,PrPC surface inh,SARS 3CLpro inh,BJeLR viability,GFP chromo cs
O=C(CCl)Nc1ccc(N=Nc2ccccc2)cc1,78.8*,-30.8,1.5,-3.0,-1.3,-9.9,30.3*
Brc1ccc(C=NNc2ccc3ccccc3n2)cc1,/,/,8.4,/,/,/,/
O=C(/C=C/c1ccccc1)c1ccc2ccccc2c1,/,-39.7,14.8,6.6,/,/,/
CC1CN(C(C)CO)C(=O)c2cccc(NS(=O)(=O)c3ccccc3)c2OC1CN(C)C (stereo not given),/,/,20.8,/,/,/,/
O=C1C(Cl)=C(NCC2CCCO2)C(=O)N1C1CCCCC1 (stereo not given),/,-77.4,-2.9,-10.4,2.4,2.4,/
COC(=O)CC1(c2cccc3ccccc23)C(=O)c2ccccc2C1=O,41.9*,-14.4,/,-0.6,-4.7,8.1,6.58*
COC(=O)Cc1[nH]nc2c1C(c1cc(OC)c(OC)c(OC)c1)C(C#N)=C(N)O2 (stereo not given),17.8,-6.2,5.8,4.6,-5.0,-5.5,/
CC(C)(C)c1cc(C(c2cccnc2)N2CCN(CCO)CC2)cc(C(C)(C)C)c1O (stereo not given),37.9*,-19.2,20.5,8.2,1.2,17.8,35.3*
COc1cc(C(c2c(C)[nH][nH]c2=O)c2c(C)[nH][nH]c2=O)ccc1OCc1ccc([N+](=O)[O-])cc1,95.4*,-56.3,12.4,-16.1,-1.0,-5.6,0.349*
COC(=O)C1=C(c2ccc(Cl)c(C(F)(F)F)c2)CC2CCC1N2C(=O)NCCNC(C)=O (stereo not given),/,/,5.8,/,/,/,/
CN(C)c1ncc(C2=C(Cl)C(=O)C(N3CCCC3)=C(Cl)C2=O)s1,59.8*,-5.1,14.5,-7.7,5.7,-27.3,4.45*
COc1cccc(-n2nc(C#N)c(Cl)cc2=O)c1,73.4*,-14.3,21.5,-26.3,0.8,-28.6,21.1*
CCOc1ccc(-n2c(C)cc(C(=O)CCl)c2C)cc1,48.3*,-12.7,6.2,5.3,8.0,43.9,27.9*
Nc1cccc2c(O)cccc12,55.9*,-20.6,-3.6,0.0,/,-4.5,37.1*
O=C(COC(=O)c1cccnc1Cl)NC1CCCCCC1,/,-14.7,2.5,-2.5,/,/,/
CCSc1cc(C2C(C#N)=C(N)Oc3n[nH]c(C)c32)c(C)o1 (stereo not given),76.7*,-16.2,/,-2.7,-2.1,50.0,14.7*

# Screening results as filed in PubChem BioAssay.
